# Bioassay records (PubChem)
# Compounds with a hit are over-represented: about 3.4% of the library has one in this group of screens.
# MITF inh: MITF inhibitors, primary screen, biochemical, AlphaScreen, human | Microphthalmia-associated transcription factor (Homo sapiens), O75030 | AlphaScreen MITF homodimerization, bead proximity signal | inhibition, % at 2.6 µM | 650,000 tested, 0.91% active; in the data active = inhibition above about 50%;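 note: 0% = vehicle wells with protein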
# Target sequence (O75030 whole entry, looked up): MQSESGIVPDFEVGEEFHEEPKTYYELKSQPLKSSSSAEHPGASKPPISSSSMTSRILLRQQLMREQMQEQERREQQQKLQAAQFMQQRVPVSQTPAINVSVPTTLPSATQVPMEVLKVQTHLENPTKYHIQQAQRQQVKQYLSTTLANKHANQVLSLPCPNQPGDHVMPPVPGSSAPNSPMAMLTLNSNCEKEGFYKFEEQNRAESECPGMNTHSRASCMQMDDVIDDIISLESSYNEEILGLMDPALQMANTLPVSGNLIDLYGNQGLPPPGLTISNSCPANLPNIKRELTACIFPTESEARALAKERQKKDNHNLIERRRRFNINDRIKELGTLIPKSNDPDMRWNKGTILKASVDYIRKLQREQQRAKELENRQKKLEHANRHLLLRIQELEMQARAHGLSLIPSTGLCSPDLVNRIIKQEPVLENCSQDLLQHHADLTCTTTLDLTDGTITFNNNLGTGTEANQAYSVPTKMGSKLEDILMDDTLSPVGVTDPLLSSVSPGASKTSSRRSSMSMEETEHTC
# FBW7 act: FBW7 E3 ligase activators, primary screen, biochemical, AlphaScreen, human; F-box/WD repeat-containing protein 7 (Homo sapiens), Q969H0; AlphaScreen FBW7–phospho-cyclin E peptide binding, activator screen; normalized activity (activation), % at 26.1 µM; 650,000 tested, 0.13% active; AID 1259310, 2017; in the data active = normalized activity above about 1.9%;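 note: purified mutant Fbw7 with reduced substrate affinity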
# GPR151 activ: activators of human GPR151, primary screen, cell-based, PathHunter beta-arrestin, luminescence; PathHunter beta-arrestin GPR151 cells; 650,000 tested, 1% active; G-protein coupled receptor 151 (Homo sapiens), Q8TDV0; activation, % at 11.2 µM; in the data active = activation above about 4.9%;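 note: 0% = median of compound wells and 100% = cells with positive control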
# TEAD-YAP block: TEAD-YAP interaction inhibition, primary screen, TEAD-YAP interaction inhibitor project, luminescence, HEK-TIYL cells; TEAD-Gal4/YAP UAS-luciferase luminescence; inhibition, % at 9.12 µM; 640,000 tested, 1.4% active; in the data active = inhibition above about 32%;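 note: 0% = median of test compound wells and 100% = reference inhibitor wells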
# GPR151 confirm: GPR151 activators, triplicate retest, confirmation, cell-based, PathHunter beta-arrestin, luminescence; shares compounds with GPR151 activ; activation, % at 11.2 µM; GPR151 PathHunter beta-arrestin cells, 90 min; % of EA-reagent control over plate median; 6,700 tested, under 10 active;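 active = mean percent activation across replicates above the confirmation screen cutoff of 4.91%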
# GPR119 ag: GPR119 activators in beta-arrestin cells, counter-screen for GPR151 activator project, cell-based, PathHunter beta-arrestin, luminescence, triplicate; activation, % at 11.2 µM; 90 min; 0 = compound-well median, 100 = enzyme-acceptor control; AID 1508611, 2020; shares compounds with GPR151 activ; 6,700 tested, 0.3% active;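 active = mean percent activation in the counterscreen above 29.09%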;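 note: counterscreen on off-target GPR119 to flag nonselective hits from the GPR151 activator screen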
# An asterisk follows results filed as active; nt = not tested or not shown; ! = a repeat was not active.
SMILES,MITF inh,FBW7 act,GPR151 activ,TEAD-YAP block,GPR151 confirm,GPR119 ag
COc1ccc(/C=N/NC(=O)COc2ccc(Cl)cc2Cl)cc1O,2,0,9.4*,4,0,-1
COc1ccc(C(=O)N2CCN(Cc3ccc(Br)cc3)CC2)cc1,44,0,1,31,nt,nt
Cc1cccc(N=Cc2nc(-c3cccc4ccccc34)oc2O)c1,9,0,0,5,nt,nt
CC(C)CC1=NN(C(=O)C(=O)NCCc2ccccc2)C(O)(C(F)(F)F)C1 (stereo not given),0,0,5.5*,-2,0,1
Cc1ccn2cc(-c3ccc(NC(=O)c4ccc(Br)cc4)cc3)nc2n1,-4,0,5.8*,2,-1,-14
CCc1ccc(OCC(=O)N/N=C/c2ccc(O)cc2)cc1,6,1,5.2*,10,-1,-4
COC(=O)c1cccc(NC(=O)C2COc3ccccc3O2)c1 (stereo not given),-12,0,5.0*,-49,-1,-12
CC[C@@H]1NC(=O)[C@@H]2C[C@H](NC(=O)OCc3ccccc3)CN2C1=O,7,0,5.8*,0,1,7
CCC(CC)C(=O)Nc1nnc(SCC(=O)Nc2nnc(C)s2)s1,4,0,4.9*,1,-1,6
COc1ccc(NC(=O)Cc2nc3ccccc3[nH]2)cc1,3,0,18*,38*,1,10
O=C1c2ccccc2NC2(C(=O)N(Cc3cccc4ccccc34)c3ccccc32)N1c1ccccc1 (stereo not given),4,0,7.0*,25,-1,-2
CC(O)CNc1nc2ccccc2n1CC(=O)N1CCc2ccccc21 (stereo not given),0,0,10.0*,6,-1,9
Cc1ccc2nc(-c3ccc(C)c(C)c3)cc(C(=O)OCC(=O)c3ccc([N+](=O)[O-])cc3)c2c1,7,0,5.6*,4,0,7
COc1cccc(N2C(=O)NC(=O)/C(=C/c3ccsc3)C2=O)c1,11,0,2,1,nt,nt
CCOC(=O)/C(C#N)=c1\[nH]/c(=C(/C#N)C(=O)OCC)c2ccccc12,-3,0,-1,-5,nt,nt
CC(C)=CC[C@@H](O)C1=CC(=O)c2c(O)ccc(O)c2C1=O,75*!,0,10.0*!,8,0,2
Cc1cc(C)n2nc(NCc3ccccc3Cl)nc2n1,15,0,5.1*,-20,1,5
Cc1ccc(-c2c(N3CCCCC3)c(=O)c2=O)cc1,-3,0,6.8*,0,0,-11
Fc1ccccc1CSc1nnc(-c2cnccn2)n1Cc1ccco1,3,0,9.9*,-34,0,20
CC(=O)C1=C(C)N(Cc2ccccc2)C(=O)N[C@@H]1c1cccc(C(F)(F)F)c1,-2,0,0,nt,nt,nt
CCOC(=O)C1=C(C)N=c2s/c(=C/c3ccc(-c4ccc(C(=O)OCC)cc4)o3)c(=O)n2C1c1ccc(N(C)C)cc1 (stereo not given),3,0,0,-23,nt,nt
O=C(O)c1cccc(NC(=O)c2ccc(Br)s2)c1,13,0,-6,-53,nt,nt
COC(=O)c1cc2c(N3CCC(Cc4ccccc4)CC3)ncnc2s1,5,0,5.5*,-2,2,6
O=C(CCSc1ccc(Cl)cc1)Nc1ccc(S(=O)(=O)Nc2ncccn2)cc1,-7,0,-2,-7,nt,nt
COC(=O)c1ccc(/C=C2/N=C(c3cc(I)ccc3Cl)OC2=O)cc1,0,0,-1,-1,nt,nt
SMILES,MITF inh,FBW7 act,GPR151 activ,TEAD-YAP block,GPR151 confirm,GPR119 ag
Cn1c(=O)c2c(SCC(=O)c3ccccc3)nc(-c3ccccc3F)nc2n(C)c1=O,1,0,1,-9,nt,nt
O=C(Oc1ccc(NC2=NS(=O)(=O)c3ccccc32)cc1)c1ccccc1Br,0,0,0,-8,nt,nt
O=C(NCc1ccccc1)c1ccc(OCc2ccccc2)cc1,-5,0,-1,5,nt,nt
O=C(Nc1cccc(-c2nc3ccccc3s2)c1)C12CC3CC(CC(C3)C1)C2,-13,0,5.5*,-5,1,0
CN(C)CCCNc1ccc(S(N)(=O)=O)cc1[N+](=O)[O-],8,1,5.7*,2,0,3
CC(C)n1c(Oc2ccc(C#N)cc2)nc2c1c(=O)n(C)c(=O)n2C,-1,0,-1,-14,nt,nt
CCOC(=O)c1c(NC(=O)CN2CCOCC2)sc(C(C)=O)c1C,24,0,8.4*,7,0,9
CCOC(=O)CSc1nnc(CSc2ncccn2)n1-c1ccc(F)cc1,7,0,4,7,nt,nt
Cc1ccc(C(=O)NCc2ccccc2)o1,10,0,0,3,nt,nt
COc1ccc(Cl)cc1N1CC(C(=O)Nc2nnc(C)s2)CC1=O (stereo not given),13,0,-1,-6,nt,nt
O=C(Nc1cccc(N2CCC(NCc3cccnc3)CC2)c1)C1CC1,0,0,5.5*,-9,1,19
O=C1N[C@@H](COCc2ccccc2)C(=O)N2CCN(C(=O)Oc3ccc(Cl)cc3)C[C@H]12,-7,0,2,2,nt,nt
CCCCCCn1c(N2CC(C)CC(C)C2)nc2c1c(=O)[nH]c(=O)n2C (stereo not given),11,0,5.8*,-5,0,7
CCc1cc2c(C)cc(=O)oc2cc1OC(=O)CNC(=O)OC(C)(C)C,-1,0,3,9,nt,nt
N#C/C(=C\c1cccs1)C(=O)NC1CCCCCC1,12,0,0,-36,nt,nt
Cc1ccc(N(Cc2ccc(C(=O)NC(C)c3ccccc3)cc2)S(C)(=O)=O)cc1C (stereo not given),4,0,5.5*,11,-1,2
O=C(c1cc2cccc3c2n(c1=O)CC3)N1CCc2ccccc2C1,6,0,0,8,nt,nt
COc1ccc(Cl)cc1N1CC(C(=O)Nc2c(C)cccc2C)CC1=O (stereo not given),-2,0,8.3*,-1,0,3
CCc1ccc(OCC(=O)N/N=C/c2ccccc2O)cc1,-20,0,0,-1,nt,nt
O=C1C2C(c3ccccc3)OC3(C(=O)c4ccccc4C3=O)C2C(=O)N1CCc1ccc(F)cc1 (stereo not given),0,0,7.5*,-2,0,9
CCOC(=O)C1=C(C)N=c2s/c(=C/c3ccc(-c4ccc(Br)cc4)o3)c(=O)n2C1c1ccc(N(C)C)cc1 (stereo not given),-8,0,5.5*,6,0,-3
